Assay results published in the supplement of paper PMC10338343.
± gives the standard deviation.

Test system: MILI (PIWIL2) piRISC loaded with piRNA #1 (26 nt)
Experiment: pre-steady-state target cleavage rate (min^-1); guide: piRNA #1 5'p-UGAGGUAGUAGGUUGUAUAGUAUCCA; MIWI and MILI are mouse PIWI proteins and EfPiwi is from a freshwater sponge; tags in brackets are library labels; higher = faster piRNA-guided slicing of the target
Conditions: auxiliary factor: 500 nM mouse GTSF1
Outline: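 A burst-and-steady-state fit was used to obtain the pre-steady-state cleavage rate. The input data were sequencing reads of uncleaved targets, normalised to depth and to weakly complementary targets, from a […] transcribed, DNA-blocked target RNA library mixed with 1 nM active affinity-purified piRISC holding one synthetic guide, with or without 500 nM GTSF1 partner protein, in HEPES–potassium acetate buffer at 33 °C for 0–8 or 0–960 min. Three trials were pooled and k3 was capped at 0.0001 min^-1.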
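Note: 1 nM active piRISC with 0.1 nM target library at 33 °C single turnover.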

Row | Sequence | pre-steady-state target cleavage rate
1 | GGAGACCUAUGUAAACAACCUACUACCUGA | 0.00535 ± 0.0019
2 | GGAGACCUAUGAUUAUAACCUACUACCUCA | 0.00484 ± 0.0026
3 | GGAGACCAUACUAUACAACCAUACUACCUCA | 0.0045 ± 0.0036
4 | GGAGACCUUUCUAUACAAGCUACUACCUCA | 0.159 ± 0.012
5 | GGAGACCUAUGAUAACAACCUCCUACCUCA | 0.00522 ± 0.0021
6 | GGAGUGGAAUGUAUACAACCUACUACCUCA | 0.0864 ± 0.0076
7 | GGAGACCUAUGAUUACAUGCUACUACCUCA | 0.00366 ± 0.0034
8 | GGAGACCUAACUAAACAACCUAGUACCUCA | 0.0123 ± 0.0073
9 | GGAGACCUAUGAUAUCACCUACUACCUCA | 0.00625 ± 0.0026
10 | GGAGACCUUAGUAUACAACCUACUUCCUCA | 0.0515 ± 0.014
11 | GGAGACCUAUGAAUAUAACCUACUACCUCA | 0.0081 ± 0.0024
12 | GGAGACCUUACUAUCAACCUACUACCUCA | 0.0728 ± 0.0079
13 | GGAGACCUAUGAUAUCAACCUACACCUCA | < 0.0001
14 | GGAGACGAUACUAUACAUCGUACUACCUCA | 0.0496 ± 0.0064
15 | GGAGACGUUACUUUACAACCUACUACCUCA | 0.141 ± 0.01
16 | GGAGACCAUUCUAUACAACCAACUACCUCA | 0.0079 ± 0.0026
17 | GGAGACCAUACUUUUCAACCUACUACCUCA | 0.153 ± 0.015
18 | GGAGACCUAUGUUUACAACCUACUACCUCA | 0.0117 ± 0.0031
19 | GGAGACCUAUGUAUACUACCUACUACCUGA | 0.0173 ± 0.0042
20 | GGAGACCUAUGAAUACAAGCUUCUACCUCA | 0.0038 ± 0.002
21 | GGAGACCUAUGAUAUCUACCUACUACGUCA | < 0.0001
22 | GGAGACCUAUGAACUACAACCUACUACCUCA | 0.00389 ± 0.0029
23 | GGAGACCAUACUAUACAACCAACUACCACA | 0.00384 ± 0.0026
24 | GGAGACGAUACUAAUGAACCUACUACCUCA | 0.0821 ± 0.011
